The source made the active and inactive calls.

Assay [1] has as its system Human papillomavirus type 1a protein E7 (residues 44-93). Kind of assay: small molecules binding HPV E7 44-93 – biochemical, small-molecule microarray, residues 44-93, 635 nm fluorescence, primary screen (AID 1108).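 Also: E7 fragment applied at 1 µg/mL in TBST for 1 h at 4 C; score combines spot fluorescence with its signal to noise ratio.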 The conditions noted are these: fluorescence 635 nm, higher = more signal.
The nature of assay [2]: hepatitis C replication reporter changes, two-sided – Huh7 cells, luciferase reporter, HCV replication inhibitor project, primary screen (AID 1109).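 Also: huh7 hepatoma cells harbouring a luciferase neomycin HCV replicon reporter; luciferase luminescence as measure of HCV replicon replication; test concentration not given here.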 As to conditions: Huh7 HCV replicon luciferase reporter, 48 h; higher = more signal.
The target of assay [3] is Left-right determination factor 2 (Homo sapiens) (UniProt O00292). Kind of assay: small molecules binding LEFTY2 protein – biochemical, small-molecule microarray, 635 nm fluorescence scan, primary screen (AID 1110). As to conditions: higher = more signal.
Chain of Left-right determination factor 2 (Homo sapiens) (O00292 whole entry, looked up): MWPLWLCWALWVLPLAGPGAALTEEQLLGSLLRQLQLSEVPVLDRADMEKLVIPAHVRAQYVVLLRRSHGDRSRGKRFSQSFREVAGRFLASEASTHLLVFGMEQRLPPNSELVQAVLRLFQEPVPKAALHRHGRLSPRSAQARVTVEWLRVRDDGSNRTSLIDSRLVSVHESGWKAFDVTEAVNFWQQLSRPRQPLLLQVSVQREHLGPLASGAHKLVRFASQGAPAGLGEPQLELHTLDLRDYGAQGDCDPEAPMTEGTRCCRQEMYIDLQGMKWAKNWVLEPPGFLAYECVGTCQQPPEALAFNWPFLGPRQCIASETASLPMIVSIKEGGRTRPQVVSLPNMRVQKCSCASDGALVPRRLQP
In assay [4] the target is Calmodulin-1 (Homo sapiens) (UniProt P0DP23). Kind of assay: small molecules binding calmodulin-1 with EGTA – biochemical, small-molecule microarray, Cy5-labelled CALM1, profiling panel (AID 1111).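 Also: labelled calmodulin applied in Tris saline Tween buffer holding calcium plus EGTA and DTT.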 As to conditions: Cy5-CALM1 binding fluorescence, higher = more signal.
Assay [5] shares this target. Kind of assay: small molecules binding Ca-loaded calmodulin-1 – biochemical, small-molecule microarray, Cy5-labelled CALM1, plus calcium, artefact control for SMM control-protein annotation, profiling panel (AID 1112).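 Also: score merges spot fluorescence with signal to noise from triplicate slides.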 As to conditions: Cy5-CALM1 binding fluorescence, higher = more signal.
Assay [6] in a line: probe aWnt5a binding to arrayed compounds – biochemical, biotinylated probe, 635/667 nm fluorescence, primary screen (AID 1113).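 Also: score merges 667 nm fluorescence intensity with signal-to-noise per printed feature.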 As to conditions: small-molecule microarray, higher = more signal.
Assay [7] in a line: probe aShh binding to arrayed compounds – biochemical, biotinylated probe, 635/667 nm fluorescence, primary screen (AID 1114).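 Also: probe is biotin-labelled aShh protein from a stem cell growth factor screen; measures binding of labelled protein to compounds printed on the slide; score merges feature fluorescence at 667 nm with signal-to-noise.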 The conditions noted are these: small-molecule microarray, higher = more signal.
The nature of assay [8]: probe aNog binding to arrayed compounds – biochemical, biotinylated probe, 635/667 nm fluorescence, primary screen (AID 1115).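 Also: probe is biotinylated aNog protein used at 0.15 µg/mL for 1 h at 4 C; z-score combines 667 nm fluorescence of each spot with its signal to noise.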 The conditions noted are these: small-molecule microarray, higher = more signal.
The target in assay [9] is Torsin-1A-interacting protein 1 (Homo sapiens) (UniProt Q5JTV8). Kind of assay: compound microarray binding of lysate hLAP1 – cell lysate, small-molecule microarray, COS7 lysate, 635/667 nm fluorescence, primary screen (AID 1116). The conditions noted are these: 635 nm fluorescence, higher = more signal.
Chain of Torsin-1A-interacting protein 1 (Homo sapiens) (Q5JTV8 whole entry, looked up): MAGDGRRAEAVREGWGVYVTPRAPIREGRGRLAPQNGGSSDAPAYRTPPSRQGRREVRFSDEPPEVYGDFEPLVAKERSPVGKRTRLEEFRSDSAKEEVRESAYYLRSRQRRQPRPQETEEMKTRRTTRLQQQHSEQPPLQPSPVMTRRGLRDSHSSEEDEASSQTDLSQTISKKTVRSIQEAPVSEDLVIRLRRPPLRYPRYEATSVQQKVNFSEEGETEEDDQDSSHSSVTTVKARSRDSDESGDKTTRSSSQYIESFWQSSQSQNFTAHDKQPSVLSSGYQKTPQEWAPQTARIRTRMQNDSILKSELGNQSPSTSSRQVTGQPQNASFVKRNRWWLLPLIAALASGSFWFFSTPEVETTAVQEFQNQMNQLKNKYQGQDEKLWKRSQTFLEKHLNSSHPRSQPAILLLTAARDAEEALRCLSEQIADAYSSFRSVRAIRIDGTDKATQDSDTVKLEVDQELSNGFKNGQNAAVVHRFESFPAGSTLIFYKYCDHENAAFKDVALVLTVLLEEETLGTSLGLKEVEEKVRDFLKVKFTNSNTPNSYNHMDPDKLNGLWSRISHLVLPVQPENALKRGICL
Assay [10] concerns the target Alpha-bungarotoxin (Bungarus multicinctus) (UniProt P60615). Kind of assay: compounds binding labelled alpha-BTX control protein – biochemical, small-molecule microarray, Alexa647 label, 635/667 nm fluorescence, artefact control for SMM control protein annotation, profiling panel (AID 1117). As to conditions: alpha-BTX-A647 binding fluorescence, higher = more signal.
The next assay addresses Albumin (Bos taurus) (UniProt P02769). Kind of assay: compounds binding labelled BSA control protein – biochemical, small-molecule microarray, Alexa647 label, 635/667 nm fluorescence, artefact control for SMM control protein annotation, profiling panel (AID 1118).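 Also: score merges 667 nm emission intensity and signal-to-noise per printed compound spot.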 As to conditions: BSA-A647 binding, fluorescence 635 nm, higher = more signal.
The nature of assay [11]: probe aXIP binding to arrayed compounds – biochemical, NeuroSMM set, 635/667 nm fluorescence, primary screen (AID 1119).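 Also: probe is the protein aXip251-270 applied at 1 µg/mL to compound-printed slides; binding of probe to printed compounds measured as 667 nm fluorescence plus signal to noise.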 As to conditions: small-molecule microarray, higher = more signal, called active from +8 up or from −8 down.
Assay [12] can be described thus: probe aNOTCH3 binding on compound microarray – biochemical, small-molecule microarray, 635/667 nm fluorescence, primary screen (AID 1120).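 Also: probe is a biotin-tagged antibody raised against NOTCH3 rather than NOTCH3 protein; score merges spot fluorescence near 667 nm with spot signal to noise.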 The conditions noted are these: higher = more signal.
Assay [13] is described as follows: probe aNOTCH2 binding on compound microarray – biochemical, small-molecule microarray, 635/667 nm fluorescence, primary screen (AID 1121).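 Also: score merges feature fluorescence read at 667 nm with its signal to noise.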 As to conditions: higher = more signal.
The target of assay [14] is Carbonic anhydrase 2 (Homo sapiens) (UniProt P00918). Kind of assay: compounds binding carbonic anhydrase 2 – biochemical, small-molecule microarray, Alexa647-labelled CAII, profiling panel (AID 1122). The conditions noted are these: CAII-A647 binding fluorescence, higher = more signal.
Assay [15] in a line: COS7 lysate on small-molecule microarray, probe aHis, 635 nm (AID 1123).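 Also: z-score combines 667nm fluorescence intensity with signal-to-noise per printed compound spot.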 As to conditions: COS7 cell lysate, fluorescence, higher = more signal.
Assay [16] can be described thus: probe aLAP1 signal on lysate-treated microarray – cell lysate, small-molecule microarray, COS7 lysate, primary screen (AID 1124).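 Also: lysate comes from COS7 cells expressing LAP1 and is applied at 0.3 µg/mL; score merges spot fluorescence near 667 nm with signal-to-noise over triplicate slides.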 The conditions noted are these: probe aLAP1, fluorescence, higher = more signal.
The subject of another assay is Sam68 (KHDRBS1). Kind of assay: compounds binding KHDRBS1 protein – biochemical, small-molecule microarray, 635 nm fluorescence, primary screen (AID 1125).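 Also: score merges 667 nm channel intensity with signal to noise over triplicate slides.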 As to conditions: higher = more signal.
Assay [17] concerns Chordin-like protein 2 (CHRDL2). Kind of assay: compounds binding chordin-like 2 – biochemical, small-molecule microarray, 635 nm fluorescence, primary screen (AID 1126).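 Also: printed compound slides probed with Chrdl2 protein at 4 µg/mL for 1 h at 4 C; score merges 667 nm emission intensity with signal to noise over three replicate slides.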 The conditions noted are these: fluorescence 635 nm, higher = more signal.
Assay [18] concerns the target Concanavalin-A (Canavalia ensiformis) (UniProt P02866). Kind of assay: compounds binding concanavalin A lectin – biochemical, small-molecule microarray, Alexa647 label, 635 nm, artefact control for SMM control protein annotation, primary screen (AID 1127).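 Also: z combines 667 nm emission intensity with signal-to-noise across three replicate slides.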 As to conditions: ConA-A647 binding fluorescence, higher = more signal.

Chain of Concanavalin-A (Canavalia ensiformis) (P02866 whole entry, looked up): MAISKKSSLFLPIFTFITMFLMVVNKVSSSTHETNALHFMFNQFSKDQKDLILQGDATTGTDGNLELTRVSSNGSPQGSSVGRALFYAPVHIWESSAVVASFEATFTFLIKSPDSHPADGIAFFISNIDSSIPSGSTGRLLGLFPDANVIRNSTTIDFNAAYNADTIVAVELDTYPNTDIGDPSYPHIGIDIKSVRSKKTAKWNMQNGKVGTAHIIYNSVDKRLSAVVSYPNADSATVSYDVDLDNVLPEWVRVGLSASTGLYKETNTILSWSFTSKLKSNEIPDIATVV
Chain of Alpha-bungarotoxin (Bungarus multicinctus) (P60615 whole entry, looked up): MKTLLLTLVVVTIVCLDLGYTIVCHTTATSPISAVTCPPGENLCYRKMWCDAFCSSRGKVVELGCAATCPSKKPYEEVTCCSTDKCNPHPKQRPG
Chain of Albumin (Bos taurus) (P02769 whole entry, looked up): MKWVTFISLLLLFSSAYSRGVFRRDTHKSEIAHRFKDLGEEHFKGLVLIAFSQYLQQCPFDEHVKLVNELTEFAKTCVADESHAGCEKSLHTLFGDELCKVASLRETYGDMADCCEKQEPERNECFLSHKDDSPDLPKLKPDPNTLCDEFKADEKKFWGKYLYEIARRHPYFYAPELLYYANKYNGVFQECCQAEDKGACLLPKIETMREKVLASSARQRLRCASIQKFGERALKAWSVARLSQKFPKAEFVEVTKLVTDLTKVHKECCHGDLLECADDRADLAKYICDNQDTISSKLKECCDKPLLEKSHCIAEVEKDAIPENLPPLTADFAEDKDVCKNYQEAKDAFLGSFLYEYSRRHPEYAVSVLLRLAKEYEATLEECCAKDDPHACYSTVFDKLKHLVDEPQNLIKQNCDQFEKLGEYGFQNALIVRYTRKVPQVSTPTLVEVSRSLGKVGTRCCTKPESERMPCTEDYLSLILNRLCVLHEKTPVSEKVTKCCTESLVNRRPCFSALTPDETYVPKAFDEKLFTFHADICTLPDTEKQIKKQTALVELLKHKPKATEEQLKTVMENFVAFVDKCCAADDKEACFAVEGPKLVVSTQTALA

Take `COCCOC(=O)N1C(=O)[C@@]2(c3cc(C#CC4=CCCCC4)ccc31)[C@H](C(=O)N1CCc3cc(OC)c(OC)cc3C1)[C@H]1C(=O)O[C@H](c3ccccc3)[C@H](c3ccccc3)N1[C@@H]2c1ccc(O)cc1`: the composite z-score came to 1.42 in assay [1]; 0.761 in assay [3]; 1.74 in assay [4]; 0.673 in assay [5]; 0.18 in assay [6]; 0.482 in [7]. Also, the composite z-score in [8] is 0.707; in assay [9], 1.34; in assay [10] it was 0.967; with Albumin (Bos taurus) it was 0.482; in assay [12], 0.285; in assay [13], 0.307. The composite z-score was 0.267 in [14]; 1.32 in assay [15]; 0.858 in [16]; 1.1 with Sam68 (KHDRBS1); 0.463 in [17]; 1.19 in [18]. Also, the z-score in assay [2] is -0.934. Also, the composite Z-score in [11] was 0.334 (inactive).
For `O=C1c2ccccc2[C@](Cc2ccccc2I)(C(=O)O)[C@H](c2ccc(CO)cc2)N1Cc1ccccc1`, the composite z-score in assay [1] was 1.17; in assay [3], -1.04; in [4] it was 1.34; in assay [5], 0.83; in assay [6] it was -0.0846; in [7] it was -0.26. Moreover, the composite z-score in [8] was -0.215; in assay [9], 0.712; in assay [10], 2.38; with Albumin (Bos taurus), 0.48; in assay [12] it was -0.123; in assay [13], -0.112. The composite z-score was 0.729 in [14]; 1.25 in [15]; 1.05 in assay [16]; 1.25 in the assay on Sam68 (KHDRBS1); -0.813 in [17]; 1.02 in [18]. Further, in [2], the z-score is -0.837. Also, in assay [11], the composite Z-score is 0.929 (inactive).
For the compound `COc1cc2c(cc1O)C(C1CC1)N(Cc1ccc([N+](=O)[O-])o1)CC2` (stereo not given), the composite z-score in assay [1] is 1.29; in assay [3], -0.423; in assay [4], 1.82; in assay [5], 1.21; in [6] it was -0.0924; in assay [7], -0.291. For the same compound, the composite z-score was 1.73 in assay [8]; 1.04 in assay [9]; 0.42 in [10]; 0.959 with Albumin (Bos taurus); 0.0159 in [12]; -0.0826 in assay [13]. For the same compound, the composite z-score is 0.717 in assay [14]; 1.42 in [15]; 1.03 in assay [16]; 0.835 in the assay on Sam68 (KHDRBS1); -0.465 in assay [17]; 0.934 in assay [18]. Also, in [2], the z-score was -0.498. For the same compound, the composite Z-score in assay [11] is 0.676 (inactive).
`COc1ccc(C#Cc2ccc3c(c2)[C@]2(C(=O)N3)[C@H](c3ccc(OCCO)cc3)N3[C@H](c4ccccc4)[C@H](c4ccccc4)OC(=O)[C@H]3[C@@H]2C(=O)O)cc1`: the composite z-score is 1.46 in [1]; 0.362 in [3]; -0.17 in assay [4]; -0.893 in assay [5]; -0.0028 in assay [6]; -0.0999 in assay [7]. The composite z-score in assay [8] is 1.81; in [9] it was 0.523; in [10] it was 0.485; with Albumin (Bos taurus), -0.0067; in [12], 1.18; in assay [13], -0.0907. Moreover, the composite z-score in [14] is 0.653; in [15], 3.18; in [16] it was 0.811; with Sam68 (KHDRBS1), 1.3; in assay [17], 0.234; in assay [18] it was 0.761. The compound further returned a z-score in assay [2] of -1.3. Also, the composite Z-score in [11] was -0.221 (inactive).
Regarding `Cc1ccc(S(=O)(=O)N2[C@@H](c3ccccc3)C(C(=O)O)=CC[C@H]2c2ccc(C#N)cc2)cc1`, the composite z-score in assay [1] is 1.24; in assay [3], -0.145; in [4] it was 0.302; in assay [5], -0.269; in assay [6] it was 0.0267; in assay [7], 0.385. Also, the composite z-score was 0.823 in assay [8]; 1.84 in [9]; 1.57 in [10]; 1.04 in the assay with Albumin (Bos taurus); -0.0647 in assay [12]; 0.0167 in assay [13]. For the same compound, the composite z-score is 0.802 in assay [14]; 3.18 in [15]; 1.04 in assay [16]; 1.21 in the assay on Sam68 (KHDRBS1); -0.425 in [17]; 0.805 in assay [18]. This compound yielded a z-score in [2] of -0.494. For the same compound, in assay [11], the composite Z-score was 0.661 (inactive).
Consider `C[N+](C)(C)CCCCCCNC(=O)[C@H]1C[C@H]2C(=O)NCC(=O)N2[C@H]1c1cccc(OCCO)c1`, for which the composite z-score in assay [1] is 0.626; in [3], 1.5; in [4], -0.748; in assay [5], -0.95; in assay [6], -0.096; in [7] it was -0.311. The composite z-score in [8] was -0.231; in assay [9], 0.509; in [10], 0.355; in the assay with Albumin (Bos taurus), -0.27; in assay [12], 0.11; in assay [13], -0.0877. Further, the composite z-score stood at 0.594 in assay [14]; 1.05 in assay [15]; 0.662 in assay [16]; 0.562 in the assay on Sam68 (KHDRBS1); 1.36 in [17]; 0.907 in assay [18]. Moreover, the z-score in [2] is 0.643. In assay [11], the composite Z-score was 0.536 (inactive).
With `COC(=O)[C@@]1(Cc2ccccc2)[C@H]2c3cc(C(=O)N4CCCC4)n(Cc4ccc(C(F)(F)F)nc4)c3C[C@H]2CN1C(=O)c1ccccc1`, the composite z-score in [1] is 1.46; in assay [3] it was -0.208; in assay [4], 1.96; in assay [5], 0.836; in [6], 0.288; in assay [7] it was 1.36. For the same compound, the composite z-score was found to be 1.48 in [8]; 0.658 in assay [9]; 1.56 in assay [10]; 0.958 in the assay with Albumin (Bos taurus); 0.843 in assay [12]; 0.292 in assay [13]. The composite z-score in assay [14] is 0.478; in [15], 3.1; in [16] it was 0.232; with Sam68 (KHDRBS1), 1.31; in [17] it was -0.873; in assay [18] it was 1.16. This compound also came in with a z-score in [2] of -2.59. In [11], the composite Z-score is -0.296 (inactive).
Consider `COCCOC(=O)N1C(=O)[C@@]2(c3cc(C#CCC(C(=O)OC)C(=O)OC)ccc31)[C@H](C(=O)N1CCCCCCC1)[C@H]1C(=O)O[C@H](c3ccccc3)[C@H](c3ccccc3)N1[C@@H]2c1ccccc1OCCO`, for which the composite z-score in assay [1] turned out to be 1.32; in assay [3], 1.09; in assay [4] it was 2.56; in assay [5] it was 1.63; in assay [6] it was 0.931; in assay [7], 2.96. Further, the composite z-score in assay [8] was determined as 3.14; in assay [9], 3.82; in assay [10], 2.51; with Albumin (Bos taurus), 0.847; in assay [12], 1.91; in assay [13], 0.689. For the same compound, the composite z-score in assay [14] was found to be 0.761; in assay [15], 3.14; in assay [16], 1.16; in the assay on Sam68 (KHDRBS1), 1.29; in assay [17], 1.44; in assay [18] it was 1.06. This compound displayed a z-score in [2] of -2.25. The composite Z-score in assay [11] was 0.269 (inactive).
